Screening data as filed in PubChem BioAssay.
A selection: hits, their analogues and other compounds. The true share with any hit is near 4.3%.
MazEF act – activators of E. coli MazEF toxin-antitoxin RNase; FAM/BHQ RNA-DNA oligo cleavage fluorescence, 5 h; activation, % at 20 µM; AID 504720; 0.32% of 350,000 active; in the data active = activation above about 50%
Target sequence (P0AE70 whole entry, looked up): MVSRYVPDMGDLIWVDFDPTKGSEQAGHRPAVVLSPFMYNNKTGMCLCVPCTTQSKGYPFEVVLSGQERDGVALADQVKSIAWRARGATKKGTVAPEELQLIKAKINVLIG
Autofluor counter – counter-screen for toxin protease inhibitors: compound fluorescence | compound autofluorescence counterscreen, microsphere flow cytometry; active compounds read high | 3.1% of 360,000 active | fluorescence intensity (test concentration not listed); in the data active = fluorescence intensity above about 16000; inconclusive = no clear call, values can overlap the other calls
BoNT A protease – inhibitors of Botulinum neurotoxin A light chain protease | AID 588499 | 0.17% of 360,000 active | inhibition, % at 10 µM | multiplex microsphere protease substrate cleavage, flow cytometry
Anthrax LF inh2 – inhibitors of Bacillus anthracis lethal factor protease; P15917; multiplex microsphere protease cleavage assay, LF; inhibition, % at 10 µM; 0.12% of 360,000 active
PfHsp40 rescue – compounds rescuing yeast from Plasmodium falciparum HSP40 toxicity; S. cerevisiae expressing PfHsp40, growth rescue, ATP luminescence; growth rescue, % at 12.5 µM; 0.68% of 340,000 active; in the data active = growth rescue above about 28%, passing the limit was not always enough; inconclusive = no clear call, values can overlap the other calls;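 note: yeast W303a lacking pdr1 and pdr3 grown in galactose medium; growth measured after three days at 30 °C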
BoNT F protease – blocks Botulinum neurotoxin F light chain protease | Multiplex microsphere protease cleavage assay, flow cytometry | 0.22% of 360,000 active | AID 588497 | inhibition, % at 10 µM; in the data active = inhibition above about 35%, passing the limit was not always enough; inconclusive = no clear call, values can overlap the other calls
Of the large screens only hits and unclear results are named; the others gave an inactive call. Cut-off read from the data, not from the text of the source, unless noted: active = inhibition above about 30%; inconclusive = no clear call, values can overlap the other calls; inactive = below that.

O=C(O)c1ccccc1NC(c1ccccc1)c1ccc2cccnc2c1O (stereo unspecified)	PfHsp40 rescue 322
CCCSc1nnc(NC(=O)c2nc(SC)ncc2Cl)s1	Autofluor counter 19506, BoNT A protease inconclusive
Cc1ccc(S(=O)(=O)N2CCN(C(=O)CN3CCOCC3)C2C(C)C)cc1 (stereo unspecified)	Autofluor counter 22471
COc1ccc(C(=O)CCc2nc3ccccc3s2)cc1	none
Cc1csc(NC(=O)CSC2=NS(=O)(=O)c3cc(F)ccc3N2)n1	none
O=C(NCC1CCCO1)c1ccc(CNS(=O)(=O)c2cccc(Cl)c2)cc1 (stereo unspecified)	none
Nc1nc2nccc(-c3ccc(Cl)cc3)n2n1	PfHsp40 rescue 184.5
COC(=O)c1oc2c(c1C)C(=O)CC(C)(C)C2	none
CCCNC(=S)N1CCC(C(=O)c2ccc(OC)cc2)CC1	none
CCc1ccc(-c2nc(SCC(=O)c3c(N)n(C4CC4)c(=O)[nH]c3=O)n[nH]2)cc1	none
CCOC(=O)COn1c(=O)c(-c2ccccc2)[n+]([O-])c2ccccc21	Anthrax LF inh2 29.7
COC(=O)c1sc(-c2ccc(C(C)(C)C)cc2)cc1NC(=O)COCC(=O)O	PfHsp40 rescue 33, BoNT F protease inconclusive
CC(C)C(=O)Nc1cccc(C(=O)Nc2ccccc2C(=O)O)c1	Autofluor counter 20875
O=c1[nH]c2cc3c(cc2cc1C(c1nnnn1CC1CCCO1)N1CCCCCC1)OCCO3 (stereo unspecified)	Autofluor counter 22706
OCc1ccccc1NC(=S)Nc1cccnc1	Autofluor counter 25402
COCCN(CCOC)C(=O)CC(=O)N(CCOC)CCOC	Autofluor counter 19259
CN(C(=O)COC(=O)COc1ccc(Cl)cc1Cl)c1c(N)n(Cc2ccccc2)c(=O)[nH]c1=O	none
Cn1c(/C=C(\C#N)C(N)=S)ccc1-c1ccc(Br)cc1	BoNT A protease 32.6, Anthrax LF inh2 32.1
COc1cccc(-c2nnc(SCC(=O)Nc3ccc(OC)c(OC)c3)n2N)c1	Autofluor counter 23134
O=C(CCCn1c(SCC(=O)NCCc2ccccc2)nc2ccccc2c1=O)NCC1CCCO1 (stereo unspecified)	none
CC1(C)CC(=O)CC(C2(O)C(=O)N(Cc3ccccc3)c3ccccc32)O1 (stereo unspecified)	none
CCOC(=O)c1cc(-c2ccccc2C)nn1CC1CC(c2ccc(OC)cc2)=NO1 (stereo unspecified)	none
Cc1cc2n(n1)C(c1ccc(N(C)C)cc1)Nc1ccccc1-2 (stereo unspecified)	Autofluor counter 20611
COc1cccc(C(=O)N(CN2CCCC2=O)c2cccc(Cl)c2)c1	none
Cc1cc(N2CCN(S(=O)(=O)c3ccc4c(c3)OCCO4)CC2)n2ncnc2n1	Autofluor counter 23595
CCN(C(=O)CSc1nc2cc(C(=O)O)ccc2c(=O)n1-c1ccccc1F)C1CCS(=O)(=O)C1 (stereo unspecified)	Autofluor counter inconclusive
CC(=O)NC(Cc1ccccc1)C(=O)N1CCN(C(=O)c2cccs2)CC1 (stereo unspecified)	Autofluor counter 16669
COc1ccc(NC(=O)c2sc3nc(Cc4ccccc4)cc(C(F)(F)F)c3c2N)cc1OC	none
Oc1c(I)cc(Cl)c2cccnc12	PfHsp40 rescue 246
O=C1NC2(CCSC2)C(=O)N1CC(=O)N(Cc1ccccc1)C1CCS(=O)(=O)C1 (stereo unspecified)	none
Cc1ccc(-c2n[nH]c(=S)n2Cc2ccccc2)cc1	Autofluor counter 22893, BoNT A protease inconclusive
COc1ccc(Cl)cc1C(=O)NNC(=O)COC(=O)CCN=C1NS(=O)(=O)c2ccccc21	none
N#CC(C(=O)c1ccccc1)=C1SCCS1	none (no result: Autofluor counter, BoNT A protease, Anthrax LF inh2, BoNT F protease)
O=C(Nc1ccon1)c1cc2ccccc2oc1=O	Autofluor counter 20901
COc1ccc(-n2c(O)c(C(C)=NCCCn3ccnc3)c(=O)[nH]c2=O)cc1	Autofluor counter 17270
O=C(CSc1nnc2ccc(-c3ccc(F)cc3)nn12)N1CCOCC1	none (no result: Autofluor counter, BoNT A protease, Anthrax LF inh2, BoNT F protease)
N#C/C(=C\C1=C(N2CCOCC2)C(=C/c2cccc([N+](=O)[O-])c2)/CC1)C(=O)Nc1ccccc1F	MazEF act active
O=C(COc1cc(Cl)ccc1Cl)Nc1ccc2[nH]c(=O)[nH]c2c1	none
CC(=O)Nc1nc(-c2ccc(Cl)cc2)nc(C)c1C(C)=O	BoNT F protease 35
O=C(NNS(=O)(=O)c1ccc2ccccc2c1)NC1CCCCC1	none
O=C(Nc1nc(-c2ccccn2)cs1)c1cc(Cl)ccc1[N+](=O)[O-]	none
CCc1nnc(NS(=O)(=O)c2ccc(NC(=O)/C=C/c3ccc(OC)cc3OC)cc2)s1	none
N#Cc1ccc2sn(-c3ccccc3)c(=O)c2c1	BoNT A protease 32.7 (no result: PfHsp40 rescue)
COc1ccc(-c2ccc(/C=C3/C(=N)N4C=CSC4=NC3=O)o2)c([N+](=O)[O-])c1	MazEF act 445.1
COC(=O)c1[nH]c(C)c(/C(O)=C2\C(=O)C(=O)N(CCN3CCOCC3)C2c2ccc(C)o2)c1C (stereo unspecified)	BoNT F protease inconclusive
Oc1c(CN2CCc3ccccc3C2)cc(Cl)c2cccnc12	PfHsp40 rescue 282
COc1cc(/C=C/CNC[C@H]2O[C@@H](n3cnc4c(=O)[nH]c(N)nc43)[C@H](O)[C@@H]2O)ccc1O	none (no result: MazEF act, PfHsp40 rescue)
CC1CC(NC(=O)C2(C)CC2(Cl)Cl)CC(C)(C)C1 (stereo unspecified)	Autofluor counter 20800
Cc1cc(C(C)(C)C)cc(C)c1COC(=O)C1CCC(=O)N1 (stereo unspecified)	none
Cc1ccc(NC(=O)CCc2ccc(S(=O)(=O)NC3CCCCC3)cc2)cc1	none
Cc1cccc(Nc2nc(N)c([N+](=O)[O-])c(N3CC(C)CC(C)C3)n2)c1 (stereo unspecified)	PfHsp40 rescue 64.2
O=C1CCCN1CN(C(=O)c1ccccc1)c1ccccc1	none
CC1(C)OC(C)(C)/C(=C\c2ccc(OCC(N)=O)cc2)C1=O	none
Cc1ccc(S(=O)(=O)N(CCC(=O)N2CCOCC2)c2ccccc2)cc1	none
CCOc1ccc(NS(=O)(=O)c2cnc(Cl)c(Cl)c2)cc1	PfHsp40 rescue 88
O=[N+]([O-])c1cc(Cl)c(O)c2ncccc12	none
Cc1ccc(-n2cnc3c(=O)[nH]cnc32)cc1	none
Cc1ccc(SCCNC(=O)c2ccc([N+](=O)[O-])c(C)c2)cc1	none
CCc1cc(C(=O)Nc2nc(-c3ccccn3)cs2)sc1C	PfHsp40 rescue 365
NNc1nc(-c2ccccc2)cc(-c2ccccc2)n1	none
Cc1occc1-c1nnc(SCC(=O)N(C)C)o1	Autofluor counter 19878
FC(F)(F)c1cc(Nc2ccccc2)nc(-c2ccccn2)n1	none
